Consider nine molecules from PubChem BioAssay (EPA / NIEHS).

Usually AC50 stands for the concentration at which the activity in the assay is half-maximal.

Assay [1] in a line: CCTE_Simmons_MITO_inhib_resp_rate: CCTE's HepG2 Seahorse XF Respirometric Screening Assay at Inhibited Respiratory State [full ETC block], Simmons Lab (AID 2284006). Conditions: actives raise or lower the signal. The method in brief: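 This endpoint is the respiration rate remaining after rotenone/antimycin A block, in HepG2 cells on a Seahorse XF96. Chemicals spanned 125 nM–100 uM final, in three biological replicates. OCR was read every 6 minutes for 72 minutes and compared with DMSO vehicle.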

Assay [2] can be described thus: CCTE_Shafer_MEA_acute_spike_number: CCTE's Neural Acute Assay for Total Number of Spikes, Shafer Lab (AID 2284008).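 As to AC50: curve fitted for decrease in spike count so AC50 reflects inhibitors.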 The essentials:
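Rat cortical cultures, DIV 13/15, 37 C. 40 min baseline rec, cpd 0.03-40 uM, 40 min post-dose rec. Band-pass 300-5000 Hz, spike threshold 8x rms; % change in spike count per well, DMSO neg ctrl, loss-of-signal fit.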

Assay [3] can be described thus: CCTE_Shafer_MEA_acute_firing_rate_mean: CCTE's Neural Acute Assay for Mean Firing Rate, Shafer Lab (AID 2284009).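 Also: analyzed for loss of signal so actives lower firing rate relative to DMSO.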 The method in brief: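 Primary rat cortical neurons on 16-electrode MEA wells were exposed on DIV 13 or 15 to compound (0.03-40 uM). Spike counts per recording time, averaged over electrodes, were compared between 40-min baseline and 40-min post-exposure recordings as percent change.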

Assay [4] in a line: CCTE_Harrill_HTTr_Viability_MCF7: CCTE's 6-hour Cell Viability Assessment for the High-Throughput Transcriptomics (HTTr) Platform, in MCF-7 cells cultured in DMEM + 10% fetal bovine serum, Harrill Lab (AID 2284010). The method in brief:
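Propidium iodide exclusion, imaged by high-content analysis, gauged viability after a six-hour exposure across eight concentrations. Cells were MCF-7 grown in DMEM with 10% fetal bovine serum; fits run in both directions against DMSO.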

The nature of assay [5]: CCTE_Harrill_HTTr_Apoptosis_MCF7: CCTE's 6-hour Apoptosis Assessment for the High-Throughput Transcriptomics (HTTr) Platform, in MCF-7 cells cultured in DMEM + 10% fetal bovine serum, Harrill Lab (AID 2284011). The essentials:
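Read-out: CellEvent Caspase 3/7 Green signal by high content imaging, gain-of-signal indicating apoptosis. MCF-7 cells, DMEM + 10% FBS, eight-point dilution series, 6 h exposure. Curves fitted bidirectionally relative to DMSO negative control.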

A short description of assay [6]: CCTE_Shafer_MEA_acute_burst_number: CCTE's Neural Acute Assay for Single-Electrode Bursts, Shafer Lab (AID 2284013). The method in brief: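 Primary rat cortical neurons on 16-electrode MEA wells, DIV 13 or 15, exposed to compound (0.03-40 uM; ≥3 wells); 40-min recordings at 37 C before and after treatment. Burst count expressed as percent change from baseline, DMSO as negative control.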

Assay [7] in a line: CCTE_Shafer_MEA_acute_per_burst_spike_number_mean: CCTE's Neural Acute Assay for Average Number of Spikes Per Burst, Shafer Lab (AID 2284015).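 Also: hits are decreases in mean spikes per burst versus baseline.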 The essentials:
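Rat primary cortical neurons on 48-well MEAs (DIV 13 or 15) were treated with 0.03-40 uM compound at 37 C. Mean spikes per burst over 40 min were recorded before and after exposure and expressed as percent change from baseline, relative to DMSO.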

Assay [8] can be described thus: CCTE_Shafer_MEA_acute_interburst_interval_mean: CCTE's Neural Acute Assay for Mean Interburst Interval, Shafer Lab (AID 2284016).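 Also: percent change of mean interburst interval versus each well's own pre-dose baseline; curves fitted for decrease in interburst interval relative to DMSO.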 The method in brief:
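Rat primary cortical neurons on 48-well MEAs at DIV 13 or 15 were exposed acutely to 0.03-40 uM. Spikes detected at 8x rms noise, 37 C. Mean interburst interval from 40 min recordings expressed as percent change from 40 min pre-treatment baseline.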

Assay [9] is described as follows: CCTE_Shafer_MEA_acute_burst_percentage_mean: CCTE's Neural Acute Assay for Percentage of Spikes in a Burst, Shafer Lab (AID 2284017).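 As to AC50: curve fitted for loss of signal so potency reflects decreased burst percentage.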 The method in brief: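 Primary rat cortical neurons on 48-well MEA plates, treated on DIV 13 or 15 at 0.03-40 uM. Spikes detected at 8x rms noise at 37C; percent change from 40-min baseline to 40-min post-dose recording, fitted versus DMSO.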

A short description of assay [10]: CCTE_Shafer_MEA_acute_burst_percentage_std: CCTE's Neural Acute Assay for Standard Deviation of Burst Percentage, Shafer Lab (AID 2284018).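 Also: fitted in the negative direction so actives lower burst percentage SD.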 The method in brief:
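Value is percent change from baseline in the across-electrode SD of spikes-in-bursts percentage, wells with >/= 10 active electrodes. Acute 40-min exposure to 0.03-40 uM on DIV 13 or 15 rat cortical cultures, recorded at 37 C after 40-min baseline.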

A short description of assay [11]: CCTE_Shafer_MEA_acute_per_network_burst_spike_number_mean: CCTE's Neural Acute Assay for Average Number of Spikes in a Network Burst, Shafer Lab (AID 2284019).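 As to AC50: curve fitted for loss of signal so actives reduce spikes per network burst.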 The essentials: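 Percent change from baseline in mean spikes per network burst, spikes detected at 8x rms noise. Each compound at 0.03-40 uM in at least three wells of rat cortical cultures, recorded 40 min before and 40 min during exposure.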

Assay [12] in a line: CCTE_Shafer_MEA_acute_per_network_burst_electrodes_number_mean: CCTE's Neural Acute Assay for Mean Number of Electrodes in a Network Burst, Shafer Lab (AID 2284021).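 Also: curves fitted for decreases only so hits reduce electrodes per burst.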 The essentials: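 Readout: % change in mean electrodes active per network burst, post- vs pre-treatment, each well. Spikes detected at 8x rms noise after 300-5000 Hz band-pass; rat cortical cultures, DIV 13/15, compounds 0.03-40 uM, DMSO baseline.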

The nature of assay [13]: CCTE_Shafer_MEA_acute_network_burst_percentage: CCTE's Neural Acute Assay for Percentage of Network Bursts, Shafer Lab (AID 2284022).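 Also: curves fitted for loss so actives lower network burst percentage.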 The method in brief: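 Rat cortical cultures, DIV 13/15; 20 min equilibration, 40 min baseline, compound 0.03-40 uM, 40 min recording, 37 C. Spikes: 300-5000 Hz band-pass, threshold 8x rms noise. Readout: % change in network-burst spike fraction; loss direction vs DMSO.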

The nature of assay [14]: CCTE_Shafer_MEA_acute_cross_correlation_HWHM: CCTE's Neural Acute Assay for Cross Correlation at Half Width at Half Maximum, Shafer Lab (AID 2284026).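 Also: percent change per well from pre-dose baseline in spike cross-correlogram half width; hits are a decrease in cross-correlogram half width relative to DMSO.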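 As to outcome: spontaneous network firing of rat primary cortical neurons on multiwell microelectrode arrays.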 The method in brief: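 Read-out: half width at half maximum of action-potential cross-correlogram, percent change versus pre-treatment baseline, fitted in loss direction against DMSO. Rat cortical cultures, DIV 13 or 15, dosed 0.03-40 uM, 40-min recordings at 37 C.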

Assay [15] can be described thus: CCTE_Shafer_MEA_acute_synchrony_index: CCTE's Neural Acute Assay for Synchrony, Shafer Lab (AID 2284027).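 Also: network synchrony index of spontaneous spiking in primary rat cortical neurons on MEAs; fitted for loss of signal so actives lower synchrony relative to DMSO.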 The method in brief: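 The synchrony index is taken as percent change per well between a 40 min baseline and a 40 min recording with compound (0.03–40 uM), at 37C. Rat cortical cultures on multiwell MEAs at DIV 13 or 15, spike threshold 8× rms noise.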
A short description of assay [16]: CCTE_Simmons_MITO_max_resp_rate: CCTE's HepG2 Seahorse XF Respirometric Screening Assay at Maximal Respiratory State [uncoupled], Simmons Lab (AID 2284002). Conditions: actives raise or lower the signal. The essentials: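 HepG2, Seahorse XF96, maximal OCR post-FCCP. Cpd 125 nM–100 uM final (7 conc), n=3 biological. Kinetic reads every 6 min (3 min mix/3 min measure) over 72 min; fit bidirectional vs DMSO.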

The nature of assay [17]: CCTE_Harrill_HTTr_CellCount_MCF7: CCTE's Cell Proliferation Assessment for the High-Throughput Transcriptomics (HTTr) Platform, Harrill Lab (AID 2284012; active = hit-call score of the fitted dose curve at least 0.9, where 1 is the maximum;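 also: cells exposed to compound for six hours; intended direction is loss of nuclei count meaning fewer cells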). The essentials: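 Cell count from high-content imaging of Hoechst-labeled nuclei serves as viability/growth readout. Chemicals were applied to MCF-7 cells in eight concentrations for six hours, with fitting in both directions relative to DMSO.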

Inconclusive results are not listed. Activity calls are given as the source filed them. The calls were made as follows, unless noted: active = hit-call score of the fitted dose curve at least 0.9, where 1 is the maximum; inactive = score below 0.9.

For `N#Cc1c[nH]cc1-c1cccc2c1OC(F)(F)O2`, the call in assay [1], in [4], in [5], in [6], in assay [8] and in assay [11] was inactive. Moreover, the outcome in assay [12], in [13] and in [15] was inactive. In addition, the AC50 in [2] was 4.28 µM (active); in [3], 4.27 µM (active); in assay [7], 20 µM (active); in assay [9], 20 µM (active); in assay [10], 32.4 µM (active); in assay [14], 20 µM (active).
Take `CC(C)C1(C)N=C(c2ncccc2C(=O)O)NC1=O` (configuration not stated): the molecule was called inactive in [2], in assay [3], in [4], in [5], in [6] and in assay [7]. The molecule was classed as inactive in assay [8], in [9], in assay [10], in assay [11], in [12] and in assay [13]. Further, the outcome in [14] and in [15] was inactive.
In the case of `CCN(CC)c1nc(C)cc(OP(=S)(OC)OC)n1`, the molecule was classed as inactive in assay [16], in [1], in [4], in assay [5] and in assay [17].
Turning to `CC(C)=CC1C(C(=O)OCc2coc(Cc3ccccc3)c2)C1(C)C` (configuration not stated), the call in assay [16], in assay [1], in assay [2], in [3], in assay [4] and in assay [5] was inactive. Also, the call in assay [6], in assay [7], in [11], in assay [13] and in assay [14] was inactive. Also, the AC50 is 31.2 µM (active) in assay [8]; 15 µM (active) in [9]; 20 µM (active) in assay [10]; 8.62 µM (active) in assay [12]; 20 µM (active) in assay [15].
Regarding `COc1ccc(-c2ccccc2)cc1NNC(=O)OC(C)C`, the molecule was classed as inactive in assay [16], in assay [1], in assay [4] and in assay [5].
For `CCCCC(O)(Cn1cncn1)c1ccc(Cl)cc1Cl` (configuration not stated), the AC50 in [16] is 60.5 µM (active); in [13] it was 2.23 µM (active). Moreover, the outcome in assay [1], in assay [2], in assay [3], in assay [4], in assay [5] and in [17] was inactive. Besides, the result in assay [6], in [7], in [8], in [9], in [10] and in [11] was inactive. The molecule was called inactive in [12], in assay [14] and in [15].
On to `Nc1c(Cl)c(F)nc(OCC(=O)O)c1Cl`, for which the result in assay [16], in assay [1], in [2], in [3], in [4] and in [5] was inactive. Further, the call in assay [17], in assay [6], in assay [7], in assay [8], in [9] and in assay [10] was inactive. Also, the result in assay [11], in assay [12], in assay [13], in assay [14] and in [15] was inactive.
With `COCC(C)N(C(=O)CCl)c1c(C)csc1C` (configuration not stated), the molecule was called inactive in assay [16], in assay [1], in assay [4] and in assay [5].
On to `CC1(C)C(C(=O)OC(C#N)c2cccc(Oc3ccccc3)c2)C1(C)C` (configuration not stated), for which the molecule was classed as inactive in [2], in [3], in assay [4], in assay [5], in [17] and in [6]. In assay [10], the call was inactive. The AC50 was 0.44 µM (active) in [7]; 0.309 µM (active) in assay [8]; 1.28 µM (active) in assay [9]; 0.0749 µM (active) in [11]; 0.12 µM (active) in assay [12]; 1.54 µM (active) in assay [13]. In addition, the AC50 in [14] was 28.6 µM (active); in assay [15], 1.03 µM (active).
